Source: PubChem BioAssay (several laboratories)
Hits are enriched below; roughly 4.1% of the tested compounds scored in any of these assays.
EBV LMP1 NFkB: EBV LMP1-driven NF-kappaB luciferase reporter inhibitors, primary screen, cell-based, luminescence, single point; LMP1-induced NF-kappaB luciferase reporter cells; inhibition, % at 12.5 µM; actives 0.69% (n = 350,000); AID 504558, 2011; in the data active = inhibition above about 41%; inconclusive = no clear call, values can overlap the other calls
TRPM1 prom inh: inhibitors of MITF-dependent TRPM1 promoter reporter, primary screen, cell-based, SK-MEL-5, single point, luciferase; SK-MEL-5 TRPM1 promoter luciferase, 24 h; inhibition, % at 12.5 µM; actives 0.83% (n = 330,000);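 active = mean inhibition across replicates of 60% or more, whatever share of single replicates reaches that level; inconclusive = some that reach 60%, reason not given; inactive = mean inhibition across replicates below 60%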
Peg3 promoter: Peg3 promoter-driven luciferase inhibitors, primary screen, cell-based, HeLa, luciferase luminescence. HeLa PEG-Prom luciferase reporter, overnight. inhibition, % at 20 µM. actives 1.7% (n = 360,000);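 active = inhibition of at least 50% at 20 µM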
TWEAK Fn14 block: inhibitors of TWEAK-Fn14 signaling, primary screen, luciferase reporter cells, uHTS; actives 2% (n = 360,000); inhibition, % at 10 µM; TWEAK-stimulated Fn14 reporter cells, luciferase luminescence, 8 h; AID 1159606, 2016; in the data active = inhibition above about 50%
Shn3 3UTR inh: reduction of Shn3 3'UTR firefly luciferase signal, primary screen, Schnurri-3 inhibitor project, cell-based, Clone20 osteoblasts, set 2. Clone20 osteoblast Shn3 3'UTR firefly luciferase, 24 h. inhibition, % at 12.5 µM. actives 0.52% (n = 360,000);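 active = mean inhibition of at least 75% with every replicate also reaching 75%; inconclusive = mean inhibition at least 75% but some replicate below; inactive = mean inhibition below 75%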
TROY NFkB inh: inhibitors of TROY-driven NF-kB signaling, primary screen, Q293 LMP1-TROYcd cells, NF-kB luciferase, uHTS | Q293 LMP1-TROYcd NF-kB luciferase reporter, 4 h | inhibition, % at 10 µM | actives 0.98% (n = 360,000);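 active = compounds whose plate-normalised and pattern-corrected inhibition of the luciferase reporter signal at the single screening dose is 50% or more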
Hits are given with their value.

What do the screens show for `O=C(NN1C(=O)NC2(CCCCC2)C1=O)c1ccc(-c2ccc([N+](=O)[O-])cc2)o1`?
EBV LMP1 NFkB: inactive; TRPM1 prom inh: inactive; Peg3 promoter: inactive; TWEAK Fn14 block: inactive; Shn3 3UTR inh: inactive; TROY NFkB inh: inactive

Results for Nc1c(N(CCC2=CCCCC2)C(=O)COc2ccc([N+](=O)[O-])cc2)c(=O)[nH]c(=O)n1Cc1ccccc1 ?
EBV LMP1 NFkB: inactive; TRPM1 prom inh: inactive; Peg3 promoter: 84; TWEAK Fn14 block: inactive; Shn3 3UTR inh: inactive; TROY NFkB inh: inactive

Results for CC(C)(C)CC(=O)O/N=C(\N)c1ccccn1 ?
EBV LMP1 NFkB: inactive; TRPM1 prom inh: inactive; Peg3 promoter: inactive; TWEAK Fn14 block: 61; Shn3 3UTR inh: inactive; TROY NFkB inh: inactive

How did O=C(N/N=C/c1ccco1)c1cc2ccccc2o1 do in these assays?
EBV LMP1 NFkB: inactive; TRPM1 prom inh: inactive; Peg3 promoter: inactive; TWEAK Fn14 block: inactive; Shn3 3UTR inh: inactive; TROY NFkB inh: inactive

How did Cc1cc(C(=O)COC(=O)c2cccnc2Cl)c(C)n1CC1CCCO1 (stereo not drawn) do in these assays?
EBV LMP1 NFkB: 65; TRPM1 prom inh: inactive; Peg3 promoter: inactive; TWEAK Fn14 block: 99; Shn3 3UTR inh: inactive; TROY NFkB inh: 88

Results for O=C(N/N=C(\c1ccccc1)c1cccnc1)c1ccc(O)cc1 ?
EBV LMP1 NFkB: inactive; TRPM1 prom inh: inactive; Peg3 promoter: inactive; TWEAK Fn14 block: inactive; Shn3 3UTR inh: inactive; TROY NFkB inh: inactive

Results for CC(=O)c1cccc(OCC(=O)c2cc(C)n(-c3cc(C)on3)c2C)c1 ?
EBV LMP1 NFkB: inactive; TRPM1 prom inh: inactive; Peg3 promoter: inactive; TWEAK Fn14 block: inactive; Shn3 3UTR inh: inactive; TROY NFkB inh: inactive

Results for COc1ccccc1C(=O)NCCC(=O)N1CCCC(C)C1 (stereo not drawn) ?
EBV LMP1 NFkB: inactive; TRPM1 prom inh: inactive; Peg3 promoter: inactive; TWEAK Fn14 block: inactive; Shn3 3UTR inh: inactive; TROY NFkB inh: inactive

How did COc1ccccc1N(CC(=O)Nc1ccccc1C(=O)N1CCOCC1)S(C)(=O)=O do in these assays?
EBV LMP1 NFkB: inactive; TRPM1 prom inh: inactive; Peg3 promoter: inactive; TWEAK Fn14 block: inactive; Shn3 3UTR inh: inactive; TROY NFkB inh: inactive

Results for COc1cc(C2CC(=O)Oc3cc(O)ccc32)cc(OC)c1OC (stereo not drawn) ?
EBV LMP1 NFkB: inactive; TRPM1 prom inh: inactive; Peg3 promoter: inactive; TWEAK Fn14 block: inactive; Shn3 3UTR inh: inactive; TROY NFkB inh: inactive

How did N#Cc1c(-c2cccs2)nc(SCc2ccc(Cl)cc2)[nH]c1=O do in these assays?
EBV LMP1 NFkB: inactive; TRPM1 prom inh: inactive; Peg3 promoter: inactive; TWEAK Fn14 block: inactive; Shn3 3UTR inh: inactive; TROY NFkB inh: 74

What do the screens show for `Cc1nn(-c2ccccc2)c(Cl)c1C1C(C#N)=C(N)Oc2n[nH]c(C)c21` (stereo not drawn)?
EBV LMP1 NFkB: 52.6; TRPM1 prom inh: inactive; Peg3 promoter: inactive; TWEAK Fn14 block: inactive; Shn3 3UTR inh: inactive; TROY NFkB inh: inactive

Results for CN(C)c1ccc(CNc2ccc3c(c2)ncn3C(C)(C)C)cc1 ?
EBV LMP1 NFkB: inactive; TRPM1 prom inh: inactive; Peg3 promoter: inactive; TWEAK Fn14 block: 58; Shn3 3UTR inh: inactive; TROY NFkB inh: 87

How did COC(=O)C1=C(C(=O)c2ccccc2)C(c2ccccc2)n2nnnc2N1 (stereo not drawn) do in these assays?
EBV LMP1 NFkB: 63; TRPM1 prom inh: inactive; Peg3 promoter: inactive; TWEAK Fn14 block: inactive; Shn3 3UTR inh: inactive; TROY NFkB inh: inactive

Results for Cn1c(-c2ccc(F)cc2)cnc1SCC(=O)N1CCCCC1 ?
EBV LMP1 NFkB: inactive; TRPM1 prom inh: inactive; Peg3 promoter: inactive; TWEAK Fn14 block: 60; Shn3 3UTR inh: inactive; TROY NFkB inh: inactive

Results for CC1Sc2ccc(S(=O)(=O)N3CCC(C(=O)Nc4ccc(Cl)cc4)CC3)cc2NC1=O (stereo not drawn) ?
EBV LMP1 NFkB: inactive; TRPM1 prom inh: inactive; Peg3 promoter: inactive; TWEAK Fn14 block: inactive; Shn3 3UTR inh: 89.3; TROY NFkB inh: inactive

Results for CN(C)S(=O)(=O)c1cccc(COC(=O)c2cccnc2Cl)c1 ?
EBV LMP1 NFkB: inactive; TRPM1 prom inh: inactive; Peg3 promoter: inactive; TWEAK Fn14 block: inactive; Shn3 3UTR inh: inactive; TROY NFkB inh: inactive

Results for Cc1nn(Cc2ccc(Cl)cc2)c(C)c1NC(=O)c1noc2c1CCc1ccccc1-2 ?
EBV LMP1 NFkB: inactive; TRPM1 prom inh: inactive; Peg3 promoter: inactive; TWEAK Fn14 block: 69; Shn3 3UTR inh: inactive; TROY NFkB inh: 57

Results for O=C(NCc1cccc(OC(F)(F)F)c1)c1ccc2c(c1)S(=O)(=O)c1cc(Cl)ccc1C2=O ?
EBV LMP1 NFkB: inactive; TRPM1 prom inh: inactive; Peg3 promoter: inactive; TWEAK Fn14 block: inactive; Shn3 3UTR inh: inactive; TROY NFkB inh: inactive

How did CC(=O)Nc1ccc(/C=C2\CCc3ccccc3C2=O)cc1 do in these assays?
EBV LMP1 NFkB: inactive; TRPM1 prom inh: inactive; Peg3 promoter: inactive; TWEAK Fn14 block: 76.0; Shn3 3UTR inh: inactive; TROY NFkB inh: 71.4

How did S=C(Nc1ccc(N2CCOCC2)cc1)Nc1ccc2snnc2c1 do in these assays?
EBV LMP1 NFkB: inactive; TRPM1 prom inh: inactive; Peg3 promoter: inactive; TWEAK Fn14 block: 73; Shn3 3UTR inh: inactive; TROY NFkB inh: 76

Results for O=c1[nH]c(C(Cl)(Cl)Cl)nc2ccc3ccccc3c12 ?
EBV LMP1 NFkB: inactive; TRPM1 prom inh: inactive; Peg3 promoter: inactive; TWEAK Fn14 block: inactive; Shn3 3UTR inh: inactive; TROY NFkB inh: inactive

What do the screens show for `O=C(CN1CC(c2ccccc2)CC1=O)N/N=C/c1cc(Br)ccc1O` (stereo not drawn)?
EBV LMP1 NFkB: inactive; TRPM1 prom inh: inactive; Peg3 promoter: inactive; TWEAK Fn14 block: inactive; Shn3 3UTR inh: 88.0; TROY NFkB inh: inactive

Results for O=C(Nc1nc(-c2ccc(S(=O)(=O)N3CCCCCC3)cc2)cs1)c1cccs1 ?
EBV LMP1 NFkB: inactive; TRPM1 prom inh: inactive; Peg3 promoter: inactive; TWEAK Fn14 block: inactive; Shn3 3UTR inh: inactive; TROY NFkB inh: inactive

Results for CC(=O)c1ccc(Nc2nc(N3CCOCC3)nc(N3CCOCC3)n2)cc1 ?
EBV LMP1 NFkB: inactive; TRPM1 prom inh: inactive; Peg3 promoter: inactive; TWEAK Fn14 block: 83; Shn3 3UTR inh: inactive; TROY NFkB inh: inactive
